Source: PubChem
The list is not random: actives were taken first. Their share in the collection is about 4.6%.
Lassa entry inh: inhibitors of Lassa virus binding or cell entry; Lassa virus pseudotype entry inhibition, cell reporter; 300,000 compounds, 1.2% hits; Potency, µM (titrated, usually from 37.9 µM), inactives show at the top dose activity change, negative = inhibition, actives largely listed as inhibitors; calls by dose curve; tested in HEK293 cells; further: nearly all actives have a fitted effect of over 50% in size
HCV inh: inhibitors of hepatitis C virus infection | Huh7.5.1 HCVcc-Cre infection, luciferase reporter, 44 h | 340,000 compounds, 3.4% hits | AID 651820 | Potency, µM (highest dose often 41.8 µM), for the others: top-dose activity change, negative = inhibition, usual class: inhibitors; active means well fitted inhibition curve with a large enough effect; inconclusive means small, poorly fitted or top-dose-only effect, or another doubt; inactive means no such curve, though single readings can be large or run the other way
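1,000 cells/well; 4 h culture; + compound; + HCVcc-Cre (~0.5 moi); 44 h; luciferase substrate, RT 15 min; read 15 sec.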
Vaccinia mCherry: inhibitors of vaccinia virus infection (mCherry reporter signal). Vaccinia virus mCherry reporter infection, fluorescence. Potency, µM (series often up to 36.5 µM), without a hit: at the highest dose activity change, negative = inhibition, actives largely listed as inhibitors. 310,000 compounds, 0.63% hits. AID 720579; calls by dose curve; tested in A549 cells; further: nearly all actives have a fitted effect of over 35% in size
MARV entry inh: blocks Marburg virus binding to or entry into cells; Marburg virus pseudotyped entry inhibition, cell reporter; Potency, µM (series often up to 37.8 µM), without a hit: at the top dose activity change, negative = inhibition, actives largely listed as inhibitors; 300,000 compounds, 1.8% hits; calls by dose curve; tested in HEK293 cells
VACV Venus inh: inhibitors of vaccinia virus (Venus reporter); 330,000 compounds, 0.46% hits; Vaccinia virus Venus reporter expression, fluorescence; Potency, µM (doses to about 36.5 µM), inactives show top-dose activity change, negative = inhibition, actives largely listed as inhibitors; calls by dose curve; tested in A549 cells; further: nearly all actives have a fitted effect of over 30% in size
Active calls of the source: *; i = inactive; ? = inconclusive; . = no result shown; ! = not confirmed by another sample; [ ] = dose if it differs, or a comment. On the % scale 0 is the no-effect control and ±100 the full control effect; potency means the concentration at half of the fitted maximal effect.

SMILES	Lassa entry inh	HCV inh	Vaccinia mCherry	MARV entry inh	VACV Venus inh
COc1ccc2[nH]c3c(NCc4ccco4)ncnc3c2c1	-11%	?	?	?	-23%
O=C(Nc1ccc(Cl)cc1)Nc1ccc(N2CCCC2)c(S(=O)(=O)Nc2ccccc2Cl)c1	5µM*	5.6µM*	?	1.6µM*	?
O=C(C[C@@H]1NS(=O)(=O)OC2CCCCC21)c1ccccc1 (some centres undefined)	.	0.28µM*	i	.	-10%
O=C(Nc1ccc(Nc2ccccc2)cc1)c1c(Cl)cccc1Cl	-18%[46.1 µM]	10µM*	?	?	-10%
NC(=O)CSc1nc2cc3c(cc2c(=O)n1CCCCCC(=O)NCc1ccc2c(c1)OCO2)OCO3	-1%[46.1 µM]	.	-20%	.	-25%
COc1ccc(-c2nc(-c3ccccc3)oc2NC(C)c2ccccc2)cc1 (centres undefined)	?	.	.	-6%[14.2 µM]	.
Cc1ccc(S(=O)(=O)CC(=O)Nc2nc(C(C)(C)C)cs2)cc1	3.7µM*	2%	-13%	2%	-7%
CC(C)COC(=O)N1CCCC1C(=O)O (centres undefined)	-4%	3.2µM*	?	6%	0%
CCC=CC[C@@]1(C(=O)OC)C=C[C@@H](C)[C@H](c2ccccc2Br)N1C(=O)C(F)(F)F	.	.	.	-1%[14.2 µM]	.
CCc1ccc(/C=N/NC(=O)c2cc(C3CC3)nc3ccccc23)s1	-28%	8.9µM*	?	?	?
COc1ccc(NCc2ccc3c(c2)OCO3)cc1Cl	28%	11%	11µM*	12%	-1%
Cc1ccc2c(=O)cc(C(=O)Nc3ccc(S(=O)(=O)N(C)c4ccccc4)cc3)oc2c1C	4%[46.1 µM]	.	?	-1%[46.1 µM]	?
CCc1ccc(NCc2cc3cc4c(cc3n(CC(=O)Nc3ccccc3Cl)c2=O)OCO4)cc1	-4%[46.1 µM]	.	1%	.	6%
CCN(CC)C(=O)c1c(NC(=O)c2ccccc2F)sc2c1CCC(C(C)(C)C)C2 (centres undefined)	-13%[46.1 µM]	.	-14%	?	-14%
O=C(NCc1ccc2c(c1)CCN2C(=O)c1ccncc1)c1ccccc1Cl	?	.	0%	.	-3%
CC1=NC(=O)C(C#N)C=C1c1ccncc1 (centres undefined)	.	.	.	0%	.
COc1cccc(/C=N/NC(=O)c2ccoc2C)c1O	.	10µM*	4.5µM*	.	?
CCOc1ccc(Oc2ccccc2NC(=O)CSCC(=O)Nc2cc(C)on2)cc1	?	8.9µM*	-7%	?	-28%
CC(C)(C)NC(=O)N1CCN(c2nc3ccc(Cl)cc3s2)CC1	13%[46.1 µM]	13µM*	-9%	?	-13%
Cc1cc(C(=O)N/N=C/c2ccc([N+](=O)[O-])s2)c2ccccc2n1	?	11µM*	10µM*	?	28µM*
COc1ccc(-c2csc(NC(=O)CN3C(=O)C4CCCCC4C3=O)n2)c(OC)c1 (centres undefined)	-26%	11µM*	?	2%	-30%
COc1cccc(C(=O)Nc2ccc(Oc3cccc(C(F)(F)F)c3)nc2)c1	?	7.1µM*	i	8.9µM*	?
CCN1CCN(Cc2cc(Br)ccc2O)CC1	7%	35µM*	.	1%	.
CS(=O)(=O)N1CCc2cc(C(=O)Nc3ccc(O)cc3)ccc21	0%	-13%	2%	?	4%
CCn1c2ccccc2c2cc(/C=N/n3c(C)nnc3C)ccc21	?	3.5µM*	-17%	?	-13%
SMILES	Lassa entry inh	HCV inh	Vaccinia mCherry	MARV entry inh	VACV Venus inh
C/C(=C1/C=Nc2ccccc21)c1ccc(N(C)C)cc1	.	.	20%	.	-15%
Cc1ccc(NC(=S)NCc2ccccc2)cc1[N+](=O)[O-]	16µM*	-23%	?	7.1µM*	-23%
CCCCOC(=O)Nc1ccc(N2CCCCC2)cc1	8.9µM*	23%	-17%	?	-11%
O=C(CCl)NC(Cc1ccccc1)c1ccccc1 (centres undefined)	-18%	-19%	4%	?	1%
Nc1c(C(=O)NCc2ccco2)c2nc3ccccc3nc2n1CCc1ccc(F)cc1	-15%	-18%	?	?	-25%
COc1ccc(CCNC(=O)c2cccc(S(=O)(=O)N3CCc4ccccc4C3)c2)cc1	.	14µM*	.	.	.
CC(C)OC(=O)c1c(N)n(CCCN2CCOCC2)c2nc3ccccc3nc12	5%	9%	-18%	-13%	-10%
Cc1cccc(/C=N/NC(=O)c2cc(C3CC3)nc3ccccc23)n1	.	-10%	.	.	.
O=C(Cc1ccc(Cl)cc1)NCCc1c[nH]c2ccccc12	.	-14%	.	.	.
COc1ccc(CN2CCC(CO)(CCOc3ccccc3)CC2)c(OC)c1C	?	?	-17%	?	-11%
Nc1cccc2c1C(=O)N(C(=O)/C=C/c1ccc(F)cc1)C2=O	11µM*	-29%	?	3.2µM*	?
CC1=C(C(=O)NCc2cccc(Cl)c2)C2(CCCCCC2)OC1=O	19%[46.1 µM]	.	-11%	.	-12%
COc1ccc(-c2n[nH]c(C)c2-c2ccc(Cl)cc2)c(O)c1OC	?	14µM*	.	-12%	.
COc1ccc(OC)c(NC(=O)c2cc(-c3cc(C)ccc3O)n[nH]2)c1	?	-33%	10µM*	?	11µM*
Cn1c(Cl)nc2c1c(=O)n(Cc1cccc(Br)c1)c(=O)n2C	24%	13µM*	.	19%	.
O=CN1CCCN(C(=O)c2cc(NC(=O)c3ccccc3)cc3ncn(C4CCCC4)c23)CC1	.	.	-11%	.	-3%
CC[C@@H](C)[C@H]1O[C@]2(CC[C@H]1C)C[C@@H]1C[C@@H](CC=C(C)[C@@H](O[C@H]3C[C@H](OC)[C@@H](O[C@H]4C[C@H](OC)[C@@H](O)[C@H](C)O4)[C@H](C)O3)[C@@H](C)C=CC=C3CO[C@@H]4[C@H](O)C(C)=C[C@@H](C(=O)O1)[C@]34O)O2	2.6µM*	.	.	10µM*	.
O=C(Nc1nc(-c2ccncc2)cs1)c1ccc(S(=O)(=O)N2CCOCC2)cc1	?	-22%	-18%	-6%	-17%
Cc1cc(C)cc(-n2ccnc(NCCc3ccccc3)c2=O)c1	?	.	0%	.	-12%
CCOC(=O)/C=C/c1ccc2c(c1)S(=O)(=O)N(C1CCCC1)[C@H]2CC(=O)OCC	.	.	-6%	.	-25%
COc1cccc(/C=N/NC(=O)C(=O)N/N=C/c2cccc(OC)c2O)c1O	?	-14%	-7%	?	2%
CNC(=S)N1N=C(c2ccccc2)CC1c1ccccc1Cl (centres undefined)	?	?	i	?	-3%
COc1ccc(C(Nc2ccccn2)c2c(NC(=O)c3ccco3)sc(C)c2C)cc1 (centres undefined)	18%	?	-13%	-29%	-12%
COc1ccc(C(=O)Nc2ccc(N3CCCC3)cc2)cc1	5%	-24%	i	-15%	-10%
